# Laboratory results: PubChem BioAssay (Tox21)
# The source made the active and inactive calls. The call rests on the fitted dose curve.
# Assay: G protein-coupled receptor (GPCR) small molecule agonists, calcium flux assay: HEK293 wild type cell line counter screen (AID 1920065)
# Conditions: HEK293 WT calcium flux, fluorescence, agonist mode; series mostly up to 57.6 µM; activation: at the top concentration
# In short: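 Non-specific calcium responders were flagged by adding DMSO-dissolved compounds to dye-loaded cells and reading 480/540 nm fluorescence each second for 3 min; ATP served as positive control.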
# On the % scale 0 is the no-effect control and ±100 the full control effect.
row,Compound,activation
1,CNCc1cc(F)ccc1Oc1ccc(Cl)c(Cl)c1,2.09% (inactive)
2,CC(C)(C)c1cc(/C=C2\SC(=N)NC2=O)cc(C(C)(C)C)c1O,-0.47% (inactive)
3,CN(C)CCN(Cc1ccccc1)c1ccccn1,1.04% [at 26.5 µM] (inactive)
4,O=c1[nH]c(=O)n([C@H]2C[C@H](O)[C@@H](CO)O2)cc1F,-0.761% [at 26.5 µM] (inactive)
5,O=S(=O)(Oc1ccc(Cl)cc1)c1ccccc1,-2.15% (inactive)
6,CCc1ncc(C)[nH]1,0.851% (inactive)
7,O=C1CCCc2c1cc1ccc3cccc4ccc2c1c34,0.139% (inactive)
8,CC(C)(C)CC(C)(C)c1ccccc1O,-0.154% (inactive)
9,CCCCC/C=C\C/C=C\CCCCCCCC(=O)NC(C)c1ccccc1 (stereo not given),0.33% [at 26.5 µM] (inactive)
10,Oc1ccc2c(c1)-c1ccccc1C2,-1.54% (inactive)
11,CSC(=O)c1cccc2nnsc12,-0.0881% (inactive)
12,CCC[C@@H]1C[C@@H](C(=O)N[C@@H]([C@H]2O[C@H](SC)[C@H](O)[C@@H](O)[C@H]2O)[C@@H](C)O)N(C)C1,0.027% [at 26.5 µM] (inactive)
13,CCCCCCCCCCCCCCCCCCNC(=O)OC1CCN(C(=O)OC[C@H](COC(=O)N(Cc2cccc[n+]2CC)C(=O)c2ccccc2OC)OC)CC1,2.48% [at 26.5 µM] (inactive)
14,CC(=O)/C=C/C=C1/C2CCC(C2)C1(C)C (stereo not given),-0.0943% [at 26.5 µM] (inactive)
15,Cc1c(-c2ccccc2)oc2c(C(=O)OCCN3CCCCC3)cccc2c1=O,0.0016% [at 26.5 µM] (inactive)
16,CCN(Cc1cccnc1)C(=O)c1cccc(Cl)c1[C@]1(C)C(=O)N(Cc2ccc(OC)cc2OC)c2ccc(Cl)cc21,-0.438% (inactive)
17,COc1cc(-c2ccc(=O)[nH]n2)ccc1OC(F)F,-0.0965% [at 26.5 µM] (inactive)
18,CCCCCCCCCCCCN1CCCCCC1=O,-0.906% (inactive)
19,COc1ccc(S(=O)(=O)Nc2nnc(CC(C)C)s2)cc1,-0.243% [at 26.5 µM] (inactive)
20,NC(=O)N1C(=O)C(C(=O)c2cc(Cl)cs2)c2cc(F)c(Cl)cc21 (stereo not given),-0.184% (inactive)

row,Compound,activation
1,O=C(O)c1c2ccccc2cc2ccccc12,-0.117% (inactive)
2,Cc1cc(NC(=O)C(=O)O)cc(C)c1Oc1ccc(O)c2c1CCC2,-0.931% (inactive)
3,CCOC(=O)C1=C(C)NC(C)=C(C(=O)OCC)C1c1ccccc1/C=C/C(=O)OC(C)(C)C,0.135% [at 26.5 µM] (inactive)
4,Cc1oc(-c2ccccc2)nc1CCOc1cccc2c1ccn2CCC(=O)O,-1.16% (inactive)
5,O=C(CCCN1CCN(c2ccc(F)cc2)CC1)NC1c2ccccc2CSc2ccccc21 (stereo not given),-0.191% [at 26.5 µM] (inactive)
6,COc1ccc(/C=C/c2cc(OC)cc(=O)o2)cc1,-0.0833% [at 26.5 µM] (inactive)
7,CCCNC(C)C(=O)Nc1c(C)csc1C(=O)OC (stereo not given),0.494% [at 26.5 µM] (inactive)
8,OCCCS,-1.33% (inactive)
9,O=C(O)COc1ccc2ccccc2c1,-0.428% (inactive)
10,OCCCCCO,-0.825% (inactive)
11,CC(=O)OCC(=O)[C@@]1(O)[C@H](OC(C)=O)C[C@H]2[C@@H]3CCC4=CC(=O)C=C[C@]4(C)[C@@]3(F)[C@@H](O)C[C@@]21C,-0.0003% [at 26.5 µM] (inactive)
12,NS(=O)(=O)c1ccc(C(=O)O)cc1,-0.038% [at 26.5 µM] (inactive)
13,O=C(O)C1(C(=O)Nc2ccc(Cl)cc2Cl)CC1,-1.94% (inactive)
14,CC1=CC(C)C(C=O)C(C)C1 (stereo not given),-1.21% (inactive)
15,ClCCOCCOCCCl,0.057% (inactive)
16,CCc1c2c(nc3ccc(OC(=O)N4CCC(N5CCCCC5)CC4)cc13)-c1cc3c(c(=O)n1C2)COC(=O)[C@]3(O)CC,-0.15% [at 26.5 µM] (inactive)
17,CC(COc1ccccc1)NN (stereo not given),0.484% [at 26.5 µM] (inactive)
18,CCCCNC(=O)NCCCC,1.02% (inactive)
19,CCOc1ccccc1OCC1CNCCO1 (stereo not given),1.39% [at 26.5 µM] (inactive)
20,Cc1coc2ccccc2c1=O,-0.15% [at 26.5 µM] (inactive)
